High-throughput results deposited in PubChem by National Center for Advancing Translational Sciences (NCATS).
Only some compounds are listed: those with a hit (about 1.3% of all), similar ones and a draw of the others.
AmpC detergent: qHTS Inhibitors of AmpC Beta-Lactamase (assay with detergent); P00811; AmpC hydrolysis of nitrocefin, absorbance 480 nm, 0.01% Triton; Potency, µM (series often up to 114 µM), inactives show at the highest dose activity change, negative = inhibition, actives largely listed as inhibitors; 0.041% of 370,000 active;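 note: 0% = no-compound wells and -100% = no-enzyme wells; nearly all actives have a fitted effect of over 25% in size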
Target sequence (P00811 whole entry, looked up): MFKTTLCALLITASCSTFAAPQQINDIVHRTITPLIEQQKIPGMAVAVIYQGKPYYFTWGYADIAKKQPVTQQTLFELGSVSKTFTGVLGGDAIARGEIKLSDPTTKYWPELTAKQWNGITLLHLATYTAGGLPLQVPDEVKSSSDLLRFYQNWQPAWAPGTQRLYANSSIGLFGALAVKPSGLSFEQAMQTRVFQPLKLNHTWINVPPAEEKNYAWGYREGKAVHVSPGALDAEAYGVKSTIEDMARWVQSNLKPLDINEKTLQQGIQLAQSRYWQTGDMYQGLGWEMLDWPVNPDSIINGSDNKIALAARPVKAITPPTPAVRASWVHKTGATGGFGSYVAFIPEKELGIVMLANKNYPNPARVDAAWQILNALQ
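AmpC (5.3 nM in the dispensed reagent) in 20 mM phosphate pH 7.0 with 0.01% (detergent screen) or 0.0001% Triton X-100 was preincubated with compounds for 15 min at room temperature. Nitrocefin was then added from an 800 uM solution, and hydrolysis was followed at 480 nm.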
AmpC no deterg: qHTS Inhibitors of AmpC Beta-Lactamase (assay without detergent); AmpC nitrocefin hydrolysis, absorbance 480 nm, 0.0001% Triton; P00811; Potency, µM (series often up to 57.1 µM), for the others: at the highest dose activity change, negative = inhibition, usual class: inhibitors; 0.52% of 330,000 active; AID 485341, 2010;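 note: plate controls were no compound for no effect and no enzyme for full effect; nearly all actives have a fitted effect of over 20% in size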
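20 mM phosphate pH 7.0 + 0.01% (detergent screen) or 0.0001% Triton X-100; 5.3 nM AmpC reagent; cpd preinc 15 min RT; nitrocefin (800 uM stock) to start; A480 q20 s × 4 min; Activity was normalised to no-enzyme and no-compound control wells.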
SARS PLpro yeast: qHTS of Yeast-based Assay for SARS-CoV PLP | Potency, µM (series often up to 32.9 µM), without a hit: top-dose activity, positive = growth rescue, most hits filed as activators | 0.19% of 330,000 active | AID 485353, 2010 | S. cerevisiae expressing SARS-CoV PLpro, growth rescue; calls by dose curve; note: 0% is about no effect; nearly all actives have a fitted effect of over 55% in size
Vaccinia mCherry: qHTS for Stage-Specific Inhibitors of Vaccinia Orthopoxvirus: mCherry Reporter Primary qHTS | AID 720579, 2013 | 0.63% of 310,000 active | Potency, µM (doses to about 36.5 µM), for the others: top-dose activity change, negative = inhibition, hits mostly inhibitors | Vaccinia virus mCherry reporter infection, fluorescence; calls by dose curve; tested in A549 cells; note: % is set by controls: 0 for no effect and ±100 for the full control effect; nearly all actives have a fitted effect of over 35% in size
VACV Venus inh: qHTS for Stage-Specific Inhibitors of Vaccinia Orthopoxvirus: Venus Reporter Primary qHTS | Vaccinia virus Venus reporter expression, fluorescence | Potency, µM (highest dose often 36.5 µM), for the others: top-dose activity change, negative = inhibition, actives largely listed as inhibitors | 0.46% of 330,000 active | AID 720580, 2013; calls by dose curve; tested in A549 cells; note: % is set by controls: 0 for no effect and ±100 for the full control effect; nearly all actives have a fitted effect of over 30% in size
Active calls of the source: *; i = inactive; ? = inconclusive; nt = no result given. Unless noted, calls come from the whole dose curve; as a rule, active = well fitted curve in the direction sought with a large enough effect; inconclusive = small, poorly fitted or top-dose-only effect, or another doubt; inactive = no such curve, though single readings can be large; an effect the other way counts as inactive or inconclusive. Potency is the fitted concentration of half-maximal effect.

SMILES	AmpC detergent	AmpC no deterg	SARS PLpro yeast	Vaccinia mCherry	VACV Venus inh
COc1cnc(-c2ccccn2)nc1NC(C)C	1.7%	-20.9%	-7.6%	4.47µM*	?
Cc1ccc2c(c1)-c1c(cnc3cc(-c4ccc(F)cc4)nn13)CO2	1.4%	nt	nt	-18.9%	-15.0%
COc1cc2c(NC3CCN(C(C)C)CC3)nc(N3CCCN(C)CC3)nc2cc1OCCCN1CCCC1	nt	nt	nt	0.891µM*	1µM*
Cc1oc(-c2ccccc2NC(=O)C2CCC2)nc1CNC(=O)c1ccccn1	nt	nt	nt	-4.5%	-0.6%
Cc1ccc(O)c(CNc2cnc3ccccc3c2)c1	-7.3%	-46.6%	?	12.6µM*	-23.7%
Oc1ccc(-c2csc(Nc3ccccn3)n2)cc1O	-7.9%	1.58µM*	20.9%	nt	nt
CC(C)=CCc1c2c(c3occ(-c4ccc(O)c(O)c4)c(=O)c3c1O)C=CC(C)(C)O2	nt	nt	nt	10µM*	11.2µM*
CN(C)CC(C)(O)c1ccc2c(c1)CN(C(=O)c1ccc(-n3cccn3)cc1)CCO2 (configuration not stated)	nt	nt	nt	-6.2%	10.1%
Cc1ccc(NC(=O)CSc2nc(N)c3cc4c(nc3n2)CCCC4)cc1	-5.3%	14.1µM*	2.9%	?	?
Cc1ccc2nc(/C(C#N)=C\c3ccc(Oc4ccc([N+](=O)[O-])cn4)cc3)[nH]c2c1	-5.5%	28.2µM*	-1.7%	i	-19.8%
CC(C)C[C@H](N)c1cn([C@@H](CCCCN)C(=O)N2CCNCC2)nn1	8.4%	-26.6%	-0.6%	0.501µM*	0.794µM*
COc1ccc(O)c(/C=N/NC(=O)c2ccc(CSc3nc(C)cc(C)n3)cc2)c1	0.1%	-21.1%	?	8.91µM*	?
COc1ccc(CNC(=O)c2cnn(-c3ccc(C)cc3)c2C2CCN(C(=O)OC(C)(C)C)CC2)cc1	-5.9%	nt	nt	?	-25.7%
CCC1COCCS(=O)(=O)N1Cc1ccc(Cl)cc1 (configuration not stated)	0.8%	22.8%	-15.5%	-20.7%	-14.5%
CN1CC2(Cc3c1ccc1ccccc31)C(=O)OC(C)(C)OC2=O	2.1%	-10.7%	-7.0%	3.98µM*	6.31µM*
COc1cccc2c(=O)n(CC(=O)N3CCCCC3)ccc12	2.3%	39.8µM*	0.2%	-26.5%	2.2%
Cc1cc2[nH]c(=O)c(=O)[nH]c2cc1S(=O)(=O)N1CCN(c2cccc(C(F)(F)F)c2)CC1	-8.6%	3.16µM*	-3.7%	1.2%	3.9%
CN1CCN(c2nc3cc(N4CCOCC4)ccc3s2)CC1	nt	nt	nt	-7.7%	-14.2%
O=C(CC1Sc2ccccc2NC1=O)NNc1ccc(Cl)cc1Cl (configuration not stated)	nt	nt	nt	4.47µM*	?
COc1cccc(-n2c(SC)nnc2C2CCN(Cc3nc4ccccc4s3)CC2)c1	nt	nt	nt	-18.3%	-8.8%
CC(=O)CCC(C)=O	2.7%	3.1%	-11.2%	12.6µM*	?
CCOC(=O)C1(CC2CCCCO2)CCN(Cc2cc3ccccc3[nH]2)CC1 (configuration not stated)	-0.4%	-29.1%	0.8%	2.51µM*	?
COc1cc(-c2ccc3oc(-c4ccsc4)cc3c2)cc(OC)c1OC	nt	nt	nt	?	14.1µM*
Nn1cnnc1N/N=C/c1cc(Br)cc(Br)c1O	?	-6.6%	5.9%	8.91µM*	?
O=c1[nH]c(CN2CCN(S(=O)(=O)/C=C/c3ccccc3)CC2)nc2ccccc12	-4.5%	12.5%	3.0%	i	-11.2%
SMILES	AmpC detergent	AmpC no deterg	SARS PLpro yeast	Vaccinia mCherry	VACV Venus inh
CCCCOc1ccc(CNC(=O)c2cnc3sc(N4CCOCC4)nn3c2=O)cc1	0.9%	nt	nt	-11.2%	-5.7%
Cn1c(=O)c2c(SCc3cccnc3)nc(CC(C)(C)C)nc2n(C)c1=O	?	-1.1%	0.2%	-1.4%	-5.1%
CC(C)c1ccc2[nH]c(O)c(N=NC(=S)NCCc3ccccc3)c2c1	2.2%	-20.6%	?	nt	nt
Oc1c(Cl)cc(Cl)cc1C(C#Cc1ccccc1)N1CCOCC1 (configuration not stated)	0.9%	0.316µM*	-20.2%	i	-9.4%
O=C(Cc1cccc2ccccc12)N/N=C/c1ccc(OC(=O)/C=C/c2ccco2)cc1	?	35.5µM*	-1.8%	-20.7%	-19.6%
CCc1cccc(CC)c1NC(=S)NCCc1c(C)[nH]c2ccc(C)cc12	-9.2%	-21.3%	?	10µM*	15.8µM*
Cc1ccc2nc(SCC(=O)Nc3cccc(S(=O)(=O)N(C)C)c3)[nH]c2c1	-9.8%	-53.4%	-6.8%	-22.1%	-15.5%
Cc1ccccc1NC(=O)/C(=C/c1cccs1)NC(=O)c1ccco1	1.4%	-8.9%	9.4%	i	-10.0%
O=C(NCC1CCC2(CCN(Cc3cnn(-c4ccc(F)cc4)c3)CC2)O1)c1ccccc1 (configuration not stated)	nt	nt	nt	i	-13.4%
Cc1nn(-c2ccccc2)c(C)c1CC(=O)NCC1Cc2cc(F)cc(-c3cccnc3)c2O1 (configuration not stated)	nt	nt	nt	-0.9%	-0.4%
CCCCCCCCCC[n+]1ccc(/C=C/c2c[nH]c3ccccc23)c2ccccc21	nt	nt	nt	i	i
O=C(/C=C/c1cccc([N+](=O)[O-])c1)c1ccc([N+](=O)[O-])o1	nt	nt	nt	?	12.6µM*
CCC1C(=O)NCCN1Cc1ccc2c(c1)CN(Cc1ccc(OC)cc1OC)CCO2 (configuration not stated)	nt	nt	nt	-10.2%	1.2%
O=c1[nH]c(=O)n([C@H]2C[C@H](O)[C@@H](CO)O2)cc1C(F)(F)F	-9.4%	-18.3%	6.4%	?	?
CC(C)(C)c1ccc(/C=N/Nc2nncn2N)cc1	?	-6.0%	-10.3%	?	?
CCC1CCC(C(=O)NC(C(=O)NCCN(CC(C)C)CC(C)C)C(C)C)CC1 (configuration not stated)	5.4%	nt	nt	-10.8%	-3.1%
Cn1c(NCC(O)c2ccccc2)nc2c1c(=O)n(Cc1ccc(Cl)c(Cl)c1)c(=O)n2C (configuration not stated)	nt	nt	nt	nt	10µM*
CC1CCCCC1NC(=O)NC(=O)COC(=O)c1nccnc1N (configuration not stated)	nt	-18.9%	-6.9%	-13.4%	-2.3%
CC(C)(C)OC(=O)COc1cc(O)c2c(=O)cc(-c3ccccc3)oc2c1	1.2%	-14.3%	24.4%	nt	nt
